This is part of a sample that, as a whole, favours compounds with a hit. Of some 83,000 tested, about 20% had one in any assay.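 Testing used 96-well plates and a 48-hour single-concentration exposure. Example: -40 means 40% of the starting cells died.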 Active and inactive are the calls of the source. How the source made its calls: active means growth percent below 10; inactive means the rest.

The test system of the assay is SNB-19 CNS. In words: NCI-60 one-dose screen, 48 h (100 = growth as untreated, 0 = no growth, -100 = all killed). As to conditions: 10 µM.
For `Cc1ccc(S(=O)(=O)N(C)CCCCCC(=O)O)cc1`, the growth is 108% (inactive).

`NC1=NC(c2ccc(Cl)cc2)C2=C(N1)/C(=C/c1ccc(Cl)cc1)CCC2` (centres undefined): the growth was 85.7% (inactive).

For the compound `S=C(NCc1ccccc1)NCc1ccccc1`, the growth was 95.1% (inactive).

Consider `COc1cc2cc(Oc3ccc(NC(=O)c4ccccc4)cc3)c(C)nc2cc1OC`, for which the growth is 98.6% (inactive).

Take `Cc1c(Cl)cccc1NC(=O)CN1CCOCC1`: the growth was 117% (inactive).

Take `C=CCN(CC=C)C(=O)[C@H](CC)[C@@H]1CC[C@@H](C)[C@@H]([C@H](C)[C@@H](O)[C@@H](C)C(=O)[C@H](CC)C2O[C@]3(C=CC(=O)[C@]4(CC[C@@](C)([C@H]5CC[C@](O)(CC)[C@H](C)O5)O4)O3)[C@H](C)C[C@@H]2C)O1` (some centres undefined): the growth was 23.8% (inactive).

Turning to `CCN1CCN(CCC(=O)Nc2cccc(-n3cc(-c4ccncc4)c(-c4ccc(Cl)c(OC)c4)n3)c2)CC1`, the growth is 39.4% (inactive).

For `Nc1ccn(Cc2nnc(CCC(=O)c3nc4ccccc4[nH]3)o2)c(=O)n1`, the growth is 91% (inactive).

For `Cc1ccc2nc(Cl)c(-c3nc4ccccc4o3)cc2c1`, the growth is 93.2% (inactive).

Regarding `C/C=C/CSC(C)(C)C(=O)NC`, the growth was 101% (inactive).

`COc1cc2c(Nc3ccc(S(N)(=O)=O)cc3)ncnc2c(OC)c1OC`: the growth is 93.5% (inactive).

Consider `CC(=O)OC1C=CC(OC(C)=O)O1` (centres undefined), for which the growth was 104% (inactive).

For the compound `CC(=O)C1N=NCC1c1ccccc1` (centres undefined), the growth is 99.9% (inactive).

`O=C(CN(C1CCCCC1)C1CCCCC1)Nc1ccc(S(=O)(=O)c2ccc(NC(=O)CN(C3CCCCC3)C3CCCCC3)cc2)cc1`: the growth was 11.1% (inactive).

The values above are taken from PubChem BioAssay (NCI).
